Experimental data reported in the supplement of paper PMC6607015.
Structures can show the parent of a compound that is named as a salt.

What was measured:
Conditions in all cases: compound concentration in added solution (µM; 5 µl added to 20 µl cells): 10; 18 h
A431 [1] = assay: LBPA endosome anti-LBPA integrated intensity (sum per cell), Z-score; higher = more LBPA staining
Procedure, shortened: (§1)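 Each value is a Z-score normalised in AcuityXpress from per-cell integrated LBPA or filipin intensity, taken over the whole cell or within LBPA endosomes. Duplicate 384-well imaging plates held 5 µl of 10 µM compound solution, onto which 3,500 HeLa MZ or A431 cells in 20 µl were seeded per well. After 18 h the cells were fixed in 4% PFA, stained with 6C4 anti-LBPA antibody, filipin, propidium iodide and CellTracker green, imaged four times per well at 20× and segmented in MetaXpress.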

HeLa MZ [2] = assay: as above
Procedure, shortened: as §1

A431 [3] = assay: whole-cell filipin (free cholesterol) integrated intensity, Z-score; higher = more cholesterol staining
Procedure, shortened: as §1

HeLa MZ [4] = assay: as above
Procedure, shortened: as §1

A431 [5] = assay: filipin (cholesterol) integrated intensity within LBPA endosomes, Z-score; higher = more cholesterol in LBPA endosomes
Procedure, shortened: as §1

HeLa MZ [6] = assay: as above
Procedure, shortened: as §1

SMILES	LBPA endosome anti-LBPA integrated intensity (z-score) (A431 [1])	LBPA endosome anti-LBPA integrated intensity (z-score) (HeLa MZ [2])	whole-cell filipin (z-score) (A431 [3])	whole-cell filipin (z-score) (HeLa MZ [4])	filipin (z-score) (A431 [5])	filipin (z-score) (HeLa MZ [6])
Oc1c(Cl)cc(Cl)c2cccnc12 [Chloroxine]	-0.792	-1.58	-0.709	-1.27	-0.75	-0.803
CC[C@H]1OC(=O)[C@H](C)[C@@H](O[C@H]2C[C@@](C)(OC)[C@@H](O)[C@H](C)O2)[C@H](C)[C@@H](O[C@@H]2O[C@H](C)C[C@H](N(C)C)[C@H]2O)[C@](C)(O)C[C@@H](C)C(=O)[C@H](C)[C@@H](O)[C@]1(C)O [Erythromycin]	0.476	-0.196	0.409	-0.0449	0.977	0.203
CCC[C@@H]1C[C@@H](C(=O)N[C@@H]([C@H]2O[C@H](SC)[C@H](O)[C@@H](O)[C@H]2O)[C@H](C)Cl)N(C)C1 [Clindamycin hydrochloride]	-0.543	-0.18	-0.979	-0.574	-0.567	-0.563
C[N+](C)(C)CCCCCC[N+](C)(C)C [Hexamethonium dibromide dihydrate]	-0.482	-1.09	-0.483	-0.775	-0.514	-0.624
NCCC[C@H](N)CC(=O)N[C@H]1CNC(=O)[C@H]([C@H]2C[C@H](O)NC(N)=N2)NC(=O)/C(=C/NC(N)=O)NC(=O)[C@H](CO)NC(=O)[C@H](CO)NC1=O [Viomycin sulfate]	-0.57	-1.06	-0.305	-0.46	-0.563	-0.474
CC(C)NCC(O)c1ccc2ccccc2c1 (stereo not drawn) [Pronethalol hydrochloride]	0.244	-0.115	0.379	0.0476	-0.072	-0.11
Clc1ccc(Cn2c(CN3CCCC3)nc3ccccc32)cc1 [Clemizole hydrochloride]	0.145	0.955	0.228	-0.285	0.0324	-0.147
CC/C(=C(/CC)c1ccc(O)cc1)c1ccc(O)cc1 [Diethylstilbestrol]	-0.432	-0.702	-0.0535	-0.813	-0.37	-0.493
CN(CCCCCCCCCCN(C)C(=O)Oc1cccc([N+](C)(C)C)c1)C(=O)Oc1cccc([N+](C)(C)C)c1 [Demecarium bromide]	-0.223	-0.152	-0.139	-0.617	-0.179	-0.595
C[C@H](CCC(=O)O)[C@H]1CC[C@H]2[C@@H]3[C@@H](O)C[C@@H]4C[C@H](O)CC[C@]4(C)[C@H]3CC[C@]12C [Urosiol]	-0.47	-1.19	-0.529	-0.329	-0.433	-0.53
Nc1nc2c(ncn2COCCO)c(=O)[nH]1 [Acyclovir]	-0.598	-1.1	-1.13	-0.395	-0.557	-0.66
COc1cc(C(=O)NCc2ccc(OCCN(C)C)cc2)cc(OC)c1OC [Trimethobenzamide hydrochloride]	-0.218	-0.274	-0.94	-0.877	-0.32	-0.334
NC(=O)c1cnccn1 [Pyrazinamide]	-0.586	-0.505	-0.486	-0.665	-0.578	-0.581
Nc1c(Br)cc(Br)cc1CN[C@H]1CC[C@H](O)CC1 [Ambroxol hydrochloride]	-0.487	0.757	-0.529	-0.141	-0.428	-0.0836
CC(C(=O)O)c1ccc2c(c1)[nH]c1ccc(Cl)cc12 (stereo not drawn) [Carprofen]	-0.569	-1.21	-0.098	-0.307	-0.398	-0.538
CC(C)/N=c1\cc2n(-c3ccc(Cl)cc3)c3ccccc3nc-2cc1Nc1ccc(Cl)cc1 [Clofazimine]	1.95	1.42	-0.119	-1.15	0.416	-0.0158
CC(CCc1ccc(O)cc1)NCCc1ccc(O)c(O)c1 (stereo not drawn) [Dobutamine hydrochloride]	-0.212	0.142	-0.349	-0.893	-0.473	-0.28
CN/C(=N\CCSCc1nc[nH]c1C)NC#N [Cimetidine]	-0.436	-0.604	-0.5	-0.3	-0.458	-0.409
Nc1nc(F)nc2c1ncn2[C@@H]1O[C@H](CO)[C@@H](O)[C@@H]1O [Fludarabine]	-0.338	1.27	0.904	1.82	-0.372	-0.595
Cc1cc(NS(=O)(=O)c2ccc(N)cc2)no1 [Sulfamethoxazole]	-0.371	-0.141	-0.446	-0.158	-0.446	-0.3
CN(C)CCC=C1c2ccccc2COc2ccccc21 [Doxepin hydrochloride]	1.38	1.22	1.29	-0.0249	1.62	1.18
O=C(N[C@H](CO)[C@H](O)c1ccc([N+](=O)[O-])cc1)C(Cl)Cl [Chloramphenicol]	-0.509	-0.731	-0.952	-1.01	-0.558	-0.762
CCN(CC)CCc1nc(-c2ccccc2)no1 [Oxalamine citrate salt]	-0.387	0.162	-0.277	-0.546	-0.442	-0.374
CCN(CC)CCNC(=O)COc1ccc(OC)cc1 [Mefexamide hydrochloride]	-0.352	0.346	-0.627	-0.811	-0.519	-0.36

SMILES	LBPA endosome anti-LBPA integrated intensity (z-score) (A431 [1])	LBPA endosome anti-LBPA integrated intensity (z-score) (HeLa MZ [2])	whole-cell filipin (z-score) (A431 [3])	whole-cell filipin (z-score) (HeLa MZ [4])	filipin (z-score) (A431 [5])	filipin (z-score) (HeLa MZ [6])
O=C1c2c(O)cccc2Cc2cccc(O)c21 [Anthralin]	-0.344	0.592	0.169	2.01	-0.334	-0.134
CC(=O)OCC(=O)[C@@]1(O)CC[C@H]2[C@@H]3CCC4=CC(=O)CC[C@]4(C)[C@@]3(F)[C@@H](O)C[C@@]21C [Fludrocortisone acetate]	-0.127	-0.216	-0.382	-0.957	-0.321	-0.564
CC1Cc2ccccc2N1NC(=O)c1ccc(Cl)c(S(N)(=O)=O)c1 (stereo not drawn) [Indapamide]	-0.302	0.5	-0.729	-0.419	-0.453	-0.438
Cc1cc2cc3c(C)cc(=O)oc3c(C)c2o1 [Trioxsalen]	-0.317	0.147	-0.465	-0.318	-0.425	-0.476
CC1CCc2c(N3CCC(O)CC3)c(F)cc3c(=O)c(C(=O)O)cn1c23 (stereo not drawn) [Nadifloxacin]	-0.419	-1.21	-0.24	-0.254	-0.402	-0.471
CN(C/C=C/c1ccccc1)Cc1cccc2ccccc12 [Naftifine hydrochloride]	-0.115	-0.525	0.224	-0.277	-0.136	-0.339
CC(C)NCC(O)COc1ccc(COCCOC(C)C)cc1 (stereo not drawn) [Bisoprolol fumarate]	0.695	0.146	-0.603	0.308	-0.0123	-0.0431
NC(=O)c1cc[n+](CC2=C(C(=O)[O-])N3C(=O)[C@@H](NC(=O)[C@@H](c4ccccc4)S(=O)(=O)O)[C@H]3SC2)cc1 [Cefsulodin sodium salt]	-0.471	-0.634	-0.331	-0.0382	-0.357	-0.398
Cc1c(C)c2c(c(C)c1O)CCC(C)(C(=O)O)O2 (stereo not drawn) [Trolox]	-0.472	0.342	-0.624	0.128	-0.552	-0.401
Nc1nc(N)nc(-c2cc(Cl)ccc2Cl)n1 [Irsogladine maleate]	-0.232	0.679	-0.0416	0.316	-0.334	-0.292
CC(=O)[C@H]1CC[C@H]2[C@@H]3CC=C4C[C@@H](O)CC[C@]4(C)[C@H]3CC[C@]12C [Pregnenolone]	2.84	2.65	1.33	1.33	2.1	1.2
Cn1c(=O)c2c(ncn2CCO)n(C)c1=O [Etofylline]	-0.487	-1.05	-0.938	-1.17	-0.451	-0.58
CCc1nc(N)nc(N)c1-c1ccc(Cl)cc1 [Pyrimethamine]	0.585	0.917	0.585	-0.093	-0.133	-0.422
N=C(N)NS(=O)(=O)c1ccc(N)cc1 [Sulfaguanidine]	-0.422	-1.14	-0.502	-0.128	-0.444	-0.493
C=C[C@H]1CN2CC[C@H]1C[C@@H]2[C@@H](O)c1ccnc2ccc(OC)cc12 [Quinidine hydrochloride monohydrate]	0.635	0.796	0.722	-0.0406	0.638	0.436
COc1ccc2cc([C@@H](C)C(=O)O)ccc2c1 [(R) -Naproxen sodium salt]	-0.646	-1.68	-0.677	-0.633	-0.535	-0.58
CCN(CC)CCNC(=O)c1cc(Cl)c(N)cc1OC [Metoclopramide monohydrochloride]	-0.305	1.1	-0.595	-0.234	-0.404	0.279
CCCNCC(O)COc1ccccc1C(=O)CCc1ccccc1 (stereo not drawn) [Propafenone hydrochloride]	3.53	1.93	2.04	1.83	2.65	2.28
CCc1cc(C(N)=S)ccn1 [Ethionamide]	-0.517	-0.148	-0.588	0.221	-0.493	-0.459
C[C@]12C=CC(=O)C=C1CC[C@@H]1[C@@H]2C(=O)C[C@@]2(C)[C@H]1CC[C@]2(O)C(=O)CO [Prednisone]	-0.485	-0.977	-0.505	0.0271	-0.452	-0.412
NCc1ccc(S(N)(=O)=O)cc1 [Mafenide hydrochloride]	-0.472	-0.546	-0.682	-0.536	-0.471	-0.44
CC(C)(Oc1ccc(CCNC(=O)c2ccc(Cl)cc2)cc1)C(=O)O [Bezafibrate]	-0.429	-0.597	-0.437	-0.728	-0.456	-0.612
O=C(O)CCc1nc(-c2ccccc2)c(-c2ccccc2)o1 [Oxaprozin]	-0.435	-0.524	-0.0363	0.42	-0.35	-0.246
CCCCNc1ccc(C(=O)OCCOCCOCCOCCOCCOCCOCCOCCOCCOC)cc1 [Benzonatate]	-0.445	-0.231	-0.686	-0.896	-0.427	-0.476
